Here are results for 37 molecules from PubChem BioAssay (EPA / NIEHS).

The structures appear in SMILES notation. Inconclusive results are not listed. The source made the active and inactive calls. The calls were made as follows, unless noted: active = hit-call score of the fitted dose curve at least 0.9, where 1 is the maximum; inconclusive = response in the unintended direction; inactive = score below 0.9.

A word on the AC50: it is the midpoint of the concentration-response curve, whichever way the signal moves.

Chain of E-selectin (Homo sapiens) (P16581 whole entry, looked up): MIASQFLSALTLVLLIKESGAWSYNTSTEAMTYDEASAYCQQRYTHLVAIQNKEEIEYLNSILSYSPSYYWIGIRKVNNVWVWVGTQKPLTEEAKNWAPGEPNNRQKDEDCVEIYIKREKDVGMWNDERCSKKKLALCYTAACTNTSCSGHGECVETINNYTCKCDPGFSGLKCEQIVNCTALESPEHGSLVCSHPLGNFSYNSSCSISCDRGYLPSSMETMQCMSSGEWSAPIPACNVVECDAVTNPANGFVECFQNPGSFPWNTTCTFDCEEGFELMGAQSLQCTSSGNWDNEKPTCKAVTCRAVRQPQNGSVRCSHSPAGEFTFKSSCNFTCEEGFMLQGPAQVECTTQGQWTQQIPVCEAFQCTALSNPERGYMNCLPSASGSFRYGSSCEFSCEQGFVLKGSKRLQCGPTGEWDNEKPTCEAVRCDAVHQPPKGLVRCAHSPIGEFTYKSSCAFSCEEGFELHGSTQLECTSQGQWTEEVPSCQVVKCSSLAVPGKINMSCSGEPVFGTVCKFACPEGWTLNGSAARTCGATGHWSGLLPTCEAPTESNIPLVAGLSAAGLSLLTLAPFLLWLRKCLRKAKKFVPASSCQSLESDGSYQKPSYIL
Chain of human Thyroid Receptor alpha (THRa1), THRA (gene 7067) (P10827 whole entry, looked up): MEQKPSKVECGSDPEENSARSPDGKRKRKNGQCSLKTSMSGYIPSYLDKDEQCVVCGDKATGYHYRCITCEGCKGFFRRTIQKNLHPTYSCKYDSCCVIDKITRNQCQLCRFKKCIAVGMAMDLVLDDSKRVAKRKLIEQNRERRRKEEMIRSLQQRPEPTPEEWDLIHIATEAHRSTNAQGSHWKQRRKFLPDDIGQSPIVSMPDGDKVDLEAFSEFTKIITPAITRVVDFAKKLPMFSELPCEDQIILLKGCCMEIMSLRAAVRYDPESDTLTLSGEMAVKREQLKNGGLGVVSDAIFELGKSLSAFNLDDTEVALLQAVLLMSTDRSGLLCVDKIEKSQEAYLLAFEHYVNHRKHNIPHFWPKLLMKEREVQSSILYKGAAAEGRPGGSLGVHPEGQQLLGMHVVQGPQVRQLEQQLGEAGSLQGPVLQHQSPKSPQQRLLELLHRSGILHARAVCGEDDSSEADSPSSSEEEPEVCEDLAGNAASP

One assay deals with Retinoic acid receptor RXR-alpha (Homo sapiens) (UniProt P19793). Kind of assay: ATG_RXRa_TRANS: Attagene TRANS-FACTORIAL HepG2 Assay for human Retinoid X Receptor alpha (RXRa) (AID 2283012).
Chain of Retinoic acid receptor RXR-alpha (Homo sapiens) (P19793 whole entry, looked up): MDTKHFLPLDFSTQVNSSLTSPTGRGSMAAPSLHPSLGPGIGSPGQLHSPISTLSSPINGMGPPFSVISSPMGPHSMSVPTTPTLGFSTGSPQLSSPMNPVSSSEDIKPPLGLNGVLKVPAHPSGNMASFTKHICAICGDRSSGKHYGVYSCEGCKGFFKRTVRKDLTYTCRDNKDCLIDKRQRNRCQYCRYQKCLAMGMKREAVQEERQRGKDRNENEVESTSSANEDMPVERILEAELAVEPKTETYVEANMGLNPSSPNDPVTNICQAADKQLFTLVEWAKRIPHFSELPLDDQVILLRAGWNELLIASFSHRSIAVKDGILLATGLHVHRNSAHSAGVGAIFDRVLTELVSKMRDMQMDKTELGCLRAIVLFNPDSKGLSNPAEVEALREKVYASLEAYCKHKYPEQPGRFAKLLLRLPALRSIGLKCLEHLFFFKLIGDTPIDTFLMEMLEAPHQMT
Conditions: not given
Put shortly:
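Chimeric NR-GAL4 trans-activation in HepG2, 24 h treatment; reporter transcripts quantified by fluorescence on capillary electrophoresis, analysed for upward change from DMSO.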
Regarding `OC[P+](CO)(CO)CO`, the result was inactive. Still for that read-out and setting: the value for `COc1nn(C(=O)NS(=O)(=O)c2ccccc2OC(F)(F)F)c(=O)n1C` was “inactive”; that for `CC(C)(c1ccc(O)c(-c2ccccc2)c1)c1ccc(O)c(-c2ccccc2)c1` was “inactive”. Still for that read-out and setting: the value for `O=[N+]([O-])c1c2ccccc2cc2ccccc12` was “inactive”; that for `Cc1cc(C)cc(C)c1` was “inactive”.

`Cc1ccccc1OP(=O)(Oc1ccccc1)Oc1ccccc1`: the result was inactive. Still for that read-out and setting: for `C=C(C)C(=O)OCCCCOC(=O)C(=C)C` the value was “inactive”. Still for that read-out and setting: the value for `CC(C)CC(C)(c1ccc(O)cc1)c1ccc(O)cc1` was “inactive”.

Turning to `C[N+](C)(C)Cc1ccccc1`, the outcome was inactive. The same measure, in the same setting: the value for `Cc1ccc(OP(=O)(Oc2ccc(C)cc2C)Oc2ccc(C)cc2C)c(C)c1` was “inactive”. Take `C=CCOC(F)(C(F)(F)F)C(F)(F)F`: the outcome was inactive.

For the molecule `O=c1oc2ccccc2c(O)c1C(CC(O)c1ccc(-c2ccc(Br)cc2)cc1)c1ccccc1` (stereo not given), the result was inactive. On the same count and under the same terms, the value for `O=S(=O)(Oc1ccc(Cl)cc1)c1ccc(Cl)cc1` was “inactive”. Same read-out and setting: for `O=S(=O)(c1ccc(Cl)cc1)c1cc(Cl)c(Cl)cc1Cl` the value was “inactive”.

For `OC(c1ccc(Cl)cc1)(c1ccc(Cl)cc1)c1cccnc1`, the molecule was classed as inactive.

Take `O=NN1CCOCC1`: the molecule was classed as inactive. With `OC(Cc1ccccc1Cl)(Cn1[nH]cnc1=S)C1(Cl)CC1` (stereo not given), the result was inactive. On the same count and under the same terms, for `Cc1ccc2nc3sc(=O)sc3nc2c1` the value was “inactive”. On the same count and under the same terms, the value for `O=c1[nH]c2ccccc2n1C1CCN(CCCC(c2ccc(F)cc2)c2ccc(F)cc2)CC1` was “inactive”; that for `CC(C)(C)c1ccc(CCOc2ncnc3ccccc23)cc1` was “inactive”.

As to `CCOC(=O)Cc1ccccc1`, the result was inactive. Same read-out and setting: the value for `C=CC(Cl)CCl` (stereo not given) was “inactive”.

A further assay deals with human Retinoid X Receptor beta (RXRb), RXRB (gene 6257) (UniProt P28702). Kind of assay: ATG_RXRb_TRANS: Attagene TRANS-FACTORIAL HepG2 Assay for human Retinoid X Receptor beta (RXRb) (AID 2283013).
Chain of human Retinoid X Receptor beta (RXRb), RXRB (gene 6257) (P28702 whole entry, looked up): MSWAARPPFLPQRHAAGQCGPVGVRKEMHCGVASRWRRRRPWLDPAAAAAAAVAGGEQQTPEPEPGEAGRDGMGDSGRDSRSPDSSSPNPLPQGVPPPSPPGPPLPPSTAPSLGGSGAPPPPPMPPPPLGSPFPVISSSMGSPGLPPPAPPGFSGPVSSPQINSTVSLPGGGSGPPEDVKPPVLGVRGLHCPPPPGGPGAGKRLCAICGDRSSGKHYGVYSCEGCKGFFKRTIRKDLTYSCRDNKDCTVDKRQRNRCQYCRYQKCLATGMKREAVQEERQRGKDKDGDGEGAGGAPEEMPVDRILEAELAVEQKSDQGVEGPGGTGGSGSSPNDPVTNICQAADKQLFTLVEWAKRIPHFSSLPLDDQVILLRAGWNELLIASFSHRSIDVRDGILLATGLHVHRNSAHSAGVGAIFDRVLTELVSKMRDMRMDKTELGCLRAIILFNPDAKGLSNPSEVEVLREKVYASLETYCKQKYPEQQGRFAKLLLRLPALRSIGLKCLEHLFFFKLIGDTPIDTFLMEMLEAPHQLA
Conditions: not given
The method, boiled down: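 After a 24 h incubation with test chemical, transfected HepG2 cells carrying NR-Gal4 fusions and GAL4-UAS reporter transcription units yield RNA whose reporter cDNA is FAM-labelled, HpaI-cut and sized by capillary electrophoresis; increases over DMSO are scored.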
On to `CCC[CH2][Sn]([CH2]CCC)([CH2]CCC)[CH2]CCC`, for which the AC50 was 0.0334 µM (active). Still for that read-out and setting: the value for `O=[N+]([O-])c1c2ccccc2cc2ccccc12` was 5.12 µM (active). For the molecule `CCCCN(CCCCO)N=O`, the outcome was inactive. With `[F][Sn]([c]1ccccc1)([c]1ccccc1)[c]1ccccc1`, the AC50 is 0.00128 µM (active). On to `CCNc1nc(NCC)nc(SC)n1`, for which the outcome was inactive. For the molecule `CC(=Cc1ccccc1)[N+](=O)[O-]`, the AC50 was 17.3 µM (active). Take `C=CCN=C=S`: the molecule was classed as inactive. On the same count and under the same terms, for `C=C(C)C(=O)OCCCCOC(=O)C(=C)C` the value was “inactive”. Still for that read-out and setting: for `CC1(C)[C@H](/C=C2\CCSC2=O)[C@@H]1C(=O)OCc1coc(Cc2ccccc2)c1` the value was “inactive”. Same read-out and setting: the value for `CNC(=O)O/N=C/C(C)(C)S(C)(=O)=O` was “inactive”; that for `CCCCCCCCCCCCBr` was “inactive”; that for `CC(C)(C#N)N=NC(C)(C)C#N` was “inactive”. In the case of `COP(=S)(OC)Oc1cc(Cl)c(I)cc1Cl`, the AC50 was 38.6 µM (active).

`OC[C@@H](O)[C@H]1O[C@@H]2O[C@H](C(Cl)(Cl)Cl)O[C@@H]2[C@H]1O`: the call was inactive.

For `CC(C)(C)c1ccc(CCOc2ncnc3ccccc23)cc1`, the outcome was inactive. As for `CCCCCCCCCCCCOS(=O)(=O)O`, the AC50 is 33.4 µM (active). As to `CCCCC(CC)COC(=O)Cl` (stereo not given), the molecule was classed as inactive. On the same count and under the same terms, for `CCOC(=O)OC1=C(c2cc(C)ccc2C)C(=O)NC12CCC(OC)CC2` (stereo not given) the value was “inactive”.

The next assay has as its target human Thyroid Receptor alpha (THRa1), THRA (gene 7067) (UniProt P10827). Kind of assay: ATG_THRa1_TRANS: Attagene TRANS-FACTORIAL HepG2 Assay for human Thyroid Receptor alpha (THRa1) (AID 2283014).
Conditions: not given
Put shortly: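 HepG2 cells transiently transfected with chimeric NR-Gal4 and GAL4-UAS reporter units, dosed 24 h. Reporter mRNA quantified by RT-PCR, fluorescent labeling, HpaI digestion and capillary electrophoresis; gain-of-signal fit versus DMSO.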
For the molecule `OC[P+](CO)(CO)CO`, the call was inactive.

For the molecule `CCC[CH2][Sn]([CH2]CCC)([CH2]CCC)[CH2]CCC`, the molecule was classed as inactive. Same read-out and setting: the value for `CCCCN(CCCCO)N=O` was “inactive”. Turning to `Cc1cc(C)cc(C)c1`, the molecule was classed as inactive. The same measure, in the same setting: for `CCNc1nc(NCC)nc(SC)n1` the value was “inactive”; for `CC(C)CC(C)(c1ccc(O)cc1)c1ccc(O)cc1`, “inactive”; for `C[N+](C)(C)Cc1ccccc1`, “inactive”. With `C=CCOC(F)(C(F)(F)F)C(F)(F)F`, the call was inactive. With `O=c1oc2ccccc2c(O)c1C(CC(O)c1ccc(-c2ccc(Br)cc2)cc1)c1ccccc1` (stereo not given), the molecule was called inactive. `O=S(=O)(Oc1ccc(Cl)cc1)c1ccc(Cl)cc1`: the molecule was called inactive. On the same count and under the same terms, for `COP(=S)(OC)Oc1cc(Cl)c(I)cc1Cl` the value was “inactive”. Take `OC(Cc1ccccc1Cl)(Cn1[nH]cnc1=S)C1(Cl)CC1` (stereo not given): the AC50 is 27.8 µM (active). With `Cc1ccc2nc3sc(=O)sc3nc2c1`, the AC50 was 6.55 µM (active). In the case of `CCOC(=O)Cc1ccccc1`, the call was inactive.

Read-out in the next assay: E-selectin (Homo sapiens) (UniProt P16581)
Description: BSK_3C_Eselectin: BioMAP Diversity Plus: 3C Assay for Eselectin Biomarker Activity (AID 2283015; active = hit-call score of the fitted dose curve at least 0.9, where 1 is the maximum; inactive = score below 0.9;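 as to outcome: cell surface E-selectin protein quantified by ELISA 24 h after dosing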). Particulars: primary human endothelial cells (HUVEC); actives raise or lower the signal. Put shortly:
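Primary human umbilical vein endothelial cells (3C system), read 24 h after compound addition; E-selectin measured by ELISA. Bidirectional curve fitting against DMSO baseline; cytotoxicity by parallel SRB total-protein staining.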
`Cc1cc(C)cc(C)c1`: the outcome was inactive. Turning to `Cc1ccccc1OP(=O)(Oc1ccccc1)Oc1ccccc1`, the AC50 was 20 µM (active).

Take `Cc1ccc(OP(=O)(Oc2ccc(C)cc2C)Oc2ccc(C)cc2C)c(C)c1`: the outcome was inactive. In the case of `O=c1oc2ccccc2c(O)c1C(CC(O)c1ccc(-c2ccc(Br)cc2)cc1)c1ccccc1` (stereo not given), the AC50 was 19.1 µM (active). Turning to `O=S(=O)(c1ccc(Cl)cc1)c1cc(Cl)c(Cl)cc1Cl`, the result was inactive.

As for `OC(Cc1ccccc1Cl)(Cn1[nH]cnc1=S)C1(Cl)CC1` (stereo not given), the AC50 is 20 µM (active). On to `Cc1ccc2nc3sc(=O)sc3nc2c1`, for which the AC50 was 8.99 µM (active). Consider `C=CC(Cl)CCl` (stereo not given), for which the outcome was inactive.

Read-out in another assay: Interleukin-1 alpha (IL1a), IL1A (gene 3552)
Kind of assay: BSK_BE3C_IL1a: BioMAP Diversity Plus: BE3C Assay for Interleukin-1 alpha (IL1a) Biomarker Activity (AID 2283016; active = hit-call score of the fitted dose curve at least 0.9, where 1 is the maximum; inactive = score below 0.9). Particulars: primary human bronchial epithelial cells; actives raise or lower the signal. Put shortly:
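Measured in human lung primary bronchial epithelial cells: IL-1a by ELISA at 24 h after dosing, with bidirectional fitting against DMSO.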
With `Cc1cc(C)cc(C)c1`, the outcome was inactive.

Regarding `Cc1ccccc1OP(=O)(Oc1ccccc1)Oc1ccccc1`, the AC50 is 6.89 µM (active). Still for that read-out and setting: the value for `Cc1ccc(OP(=O)(Oc2ccc(C)cc2C)Oc2ccc(C)cc2C)c(C)c1` was 4.77 µM (active); that for `O=c1oc2ccccc2c(O)c1C(CC(O)c1ccc(-c2ccc(Br)cc2)cc1)c1ccccc1` (stereo not given) was 5.31 µM (active).

Turning to `O=S(=O)(c1ccc(Cl)cc1)c1cc(Cl)c(Cl)cc1Cl`, the result was inactive.

For the molecule `OC(Cc1ccccc1Cl)(Cn1[nH]cnc1=S)C1(Cl)CC1` (stereo not given), the AC50 is 33.2 µM (active).

For `Cc1ccc2nc3sc(=O)sc3nc2c1`, the result was inactive. For `C=CC(Cl)CCl` (stereo not given), the AC50 was 0.14 µM (active).
